# A selection: hits, their analogues and other compounds. The true share with any hit is near 9.5%.
# NS1 inh = qHTS Assay for Inhibitors of Influenza NS1 Protein Function | Potency, µM (series often up to 46.1 µM) | 270,000 compounds, 0.4% hits | AID 2326, 2010; note: actives are rising curves; nearly all actives have a fitted effect of over 50% in size
#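 In this qHTS, NS1 from influenza A is expressed in budding yeast, where it slows growth. Cells are switched from glucose to 2% galactose medium (pH 6.0, -URA), treated with compound, and growth recovery is read at OD600.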
# RE007 growth inh = qHTS Assay for Inhibitors of the HIV-1 protein Vpr | S. pombe RE007 Vpr strain, BacTiter-Glo ATP luminescence, 24 h | Potency, µM (highest dose often 92.2 µM), most hits filed as inhibitors | 360,000 compounds, 0.21% hits | AID 651644, 2012; active = well fitted falling curve with a large enough effect; inconclusive = small, poorly fitted or top-dose-only effect; inactive = no such curve, though single readings can be large or run the other way; note: nearly all actives have a fitted effect of over 50% in size
#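 Fission yeast RE007 carrying one integrated HIV-1 vpr copy, seeded at OD 0.01 in PMG+AL medium with 23 nL pinned compound. Grown 24 h at 30 degrees; viability read by BacTiter-Glo luminescence after 5 min.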
# Pf growth 48h = Primary qHTS for delayed death inhibitors of the malarial parasite plastid, 48 hour incubation; P. falciparum luciferase growth in erythrocytes, 48 h; Potency, µM (top dose mostly 28.7 µM), most hits filed as inhibitors; 310,000 compounds, 5.9% hits; AID 504832, 2011; active = well fitted inhibition curve with a large enough effect; inconclusive = small, poorly fitted or top-dose-only effect, or another doubt; inactive = no such curve, though single readings can be large or run the other way
#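 Firefly luciferase activity from engineered P. falciparum reports growth; inhibitors lower the luminescent signal. Cultures contained 2% hematocrit erythrocytes at 0.1% final parasitemia.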
# Pf growth 96h = Primary qHTS for delayed death inhibitors of the malarial parasite plastid, 96 hour incubation; Potency, µM (highest dose often 28.7 µM), hits mostly inhibitors; P. falciparum luciferase reporter growth, 96 h; 320,000 compounds, 6.9% hits; AID 504834, 2011; active = well fitted inhibition curve with a large enough effect; inconclusive = small, poorly fitted or top-dose-only effect, or another doubt; inactive = no such curve, though single readings can be large or run the other way
#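 Luminescence readout: decreased luciferase signal marks inhibited growth of reporter-expressing P. falciparum in infected red cells (2% hematocrit, 0.05% parasitemia final), exposed to compound two generations (96 h, 37 C, 5% CO2).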
# SARS PLpro yeast = qHTS of Yeast-based Assay for SARS-CoV PLP; 330,000 compounds, 0.19% hits; Potency, µM (doses to about 32.9 µM), usual class: activators; S. cerevisiae expressing SARS-CoV PLpro, growth rescue; AID 485353, 2010; note: nearly all actives have a fitted effect of over 55% in size
# Hits are given with their value; - = inactive; ? = inconclusive; . = no result shown; [ ] = remark or other dose. Unless noted, calls come from the whole dose curve.
SMILES,NS1 inh,RE007 growth inh,Pf growth 48h,Pf growth 96h,SARS PLpro yeast
N#Cc1c(N)n(CCOC(=O)c2cccc([N+](=O)[O-])c2)c2nc3ccccc3nc12,-,-,?,8.3µM,-
CCOc1ccc(C(=O)Nc2ccc3[nH]ncc3c2)cc1,-,-,-,11.7µM,-
CC1C(=O)N2CCCc3cc(NC(=O)C(=O)NCCCc4ccccc4)cc1c32 (configuration not stated),.,-,12µM,?,-
CCOc1c(Cl)cc(CNCC(O)c2ccccc2)cc1OC (configuration not stated),.,-,4.1µM,-,-
CN(C)S(=O)(=O)c1cccc(NC(=O)c2cc(-c3cccs3)nn2-c2cccc(Cl)c2)c1,-,-,?,15µM,-
O=C(COC(=O)/C=C/c1ccc(F)cc1)Nc1ccccc1-c1ccccc1,-,-,-,-,-
Cc1ccc(NC(=S)N=Nc2c(O)n(C)c3ccc(S(=O)(=O)N4CCOCC4)cc23)cc1C,?,-,3.29µM,-,-
O=C(Nc1cccc2ccccc12)N1CC=C(c2ccccc2)CC1,-,-,.,0.1µM,-
CC(C)(C)c1ccc(C(=O)NNc2cc(N3CCCCC3)nc(N3CCCCC3)n2)cc1,-,-,2.62µM,?,-
Cc1cc(=O)n2nc(N3CCC(C(=O)NC4CCCc5ccccc54)CC3)sc2n1 (configuration not stated),-,-,?,0.586µM,-
CCc1c(C)c(C#N)c2nc3ccccc3n2c1NCC1CCCO1 (configuration not stated),-,-,1.65µM,.,-
CC(C)NC(=O)c1ccc(CN2CCc3ccccc3C2)cc1,-,-,-,?,-
Cc1nc(C2CC(=O)OC23CCCCC3)cs1 (configuration not stated),-,-,-,-,-
O=C(Nc1ccc(Cl)cc1)C1C2C=CC3(O2)C1C(=O)N(CCN1CCCCC1)C3C(=O)NC1CCCCC1 (configuration not stated),-,-,?,?,-
CC(OC(=O)c1ccc(F)c(S(=O)(=O)N2CCOCC2)c1)C(=O)NC1CCCC1 (configuration not stated),.,-,-,-,-
CSc1nc(-c2ccc(Cl)cc2)nn1C(=O)c1ccccc1,-,-,-,1.31µM,-
CC(Oc1ccccc1)C(=O)N1CCN(c2ccc(N3CCCCC3)nn2)CC1 (configuration not stated),.,-,?,?,-
COc1cc(CNc2ncnc3c2ncn3[C@H]2CN(Cc3cccc4ccccc34)C[C@@H](CO)O2)cc(OC)c1OC,.,-[18.4 µM],.,.,.
COc1ccc(NC(=O)C[C@H]2C(=O)N(c3ccc(OC)cc3)C[C@@H]2C)cc1,.,-,.,.,.
COC(=O)C1=CN(c2cc(C)cc(C)c2)C=C(C(=O)OC)C1c1ccc(OC)c(O)c1,-,-,-,?,-
Fc1cc2nc(-c3ccncc3)[nH]c2cc1F,-,-,?,1.9µM,-
COc1cccc(C(=O)OCC(=O)NCCCc2ccccc2)c1,-,-,.,-,-
CCOc1ccc2[nH]c3c(N4CCN(c5ccccn5)CC4)ncnc3c2c1,-,-,?,-,-
COc1cc2[nH]c3c(N4CCN(c5ccc(Cl)cc5)CC4)ncnc3c2cc1OC,-,-,4.15µM,?,-
CCCCn1c(N)c(N(CCC(C)C)C(=O)COC(=O)c2ccc([N+](=O)[O-])s2)c(=O)[nH]c1=O,.,-,.,.,-
SMILES,NS1 inh,RE007 growth inh,Pf growth 48h,Pf growth 96h,SARS PLpro yeast
O=C(N/N=C/c1cc(Br)ccc1O)c1ccccc1Cl,-,?,?,9.3µM,.
CC(C)c1ccc(NC(=O)c2cccnc2)cc1,-,-,-,7.4µM,-
O=C(Nc1nc(-c2ccccn2)cs1)c1ccc(S(=O)(=O)N2CCCCC2)cc1,-,.,3.3µM,2.3µM,-
CCCc1cc(C(=O)Nc2cccc(-c3nn[nH]n3)c2)sc1C,.,-,.,.,.
Cc1cn([C@H]2C[C@H](O)[C@@H](CNCc3ccc(CN(C)S(C)(=O)=O)o3)O2)c(=O)[nH]c1=O,.,-,.,.,.
Cc1cccc(Cn2c(CN3CCN(Cc4ccccc4)CC3)nc3c2c(=O)[nH]c(=O)n3C)c1,-,-,6.57µM,1.85µM,-
Cc1cc(C)c2nc(SCC(=O)N3CC(=O)Nc4ccccc43)c(C#N)cc2c1,-,-,13µM,?,-
CCN(CC(=O)Nc1ccc(NC(C)=O)cc1)C(=O)CCCN1C(=O)c2ccccc2C1=O,.,-,?,-,-

# Screening results: PubChem BioAssay, National Center for Advancing Translational Sciences (NCATS)
